Experimental data taken from PubChem BioAssay (NCATS).
Inconclusive results are not listed. A call without a number means that no potency is given here. Calls of active or inactive are those of the source. Unless noted, calls follow the shape of the full dose curve.

How the values were obtained:
[1] = target: Glucocorticoid receptor (Homo sapiens) (UniProt P04150); assay: qHTS assay for small molecule agonists of glucocorticoid receptor signaling (AID 588532; active = well fitted curve in the direction sought with a large enough effect in the signal ratio, with a control signal flat; the % refers to the signal ratio); details: HeLa MMTV-bla, beta-lactamase ratio, agonist, 18 h; stronger effect = higher value; percent of dexamethasone control, DMSO zero
Glucocorticoid receptor (Homo sapiens), sequence (P04150 whole entry, looked up): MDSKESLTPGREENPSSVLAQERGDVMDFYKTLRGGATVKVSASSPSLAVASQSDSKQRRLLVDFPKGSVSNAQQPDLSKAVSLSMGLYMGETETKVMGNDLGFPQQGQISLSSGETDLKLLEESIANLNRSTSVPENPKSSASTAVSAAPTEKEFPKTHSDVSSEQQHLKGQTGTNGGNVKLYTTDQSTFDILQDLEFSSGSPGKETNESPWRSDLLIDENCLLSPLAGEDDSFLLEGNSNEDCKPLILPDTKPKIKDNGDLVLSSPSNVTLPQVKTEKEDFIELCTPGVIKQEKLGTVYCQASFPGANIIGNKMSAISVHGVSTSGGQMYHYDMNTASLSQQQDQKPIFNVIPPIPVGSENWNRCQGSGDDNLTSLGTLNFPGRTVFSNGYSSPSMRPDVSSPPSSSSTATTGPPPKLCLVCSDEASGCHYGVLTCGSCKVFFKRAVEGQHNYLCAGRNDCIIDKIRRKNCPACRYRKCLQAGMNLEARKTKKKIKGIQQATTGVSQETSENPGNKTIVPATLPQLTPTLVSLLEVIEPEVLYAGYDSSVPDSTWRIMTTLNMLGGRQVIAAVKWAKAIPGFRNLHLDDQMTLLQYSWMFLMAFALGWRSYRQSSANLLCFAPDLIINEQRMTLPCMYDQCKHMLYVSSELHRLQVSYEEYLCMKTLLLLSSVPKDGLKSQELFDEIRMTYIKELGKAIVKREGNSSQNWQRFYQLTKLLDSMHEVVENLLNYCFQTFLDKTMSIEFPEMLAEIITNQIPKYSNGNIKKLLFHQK
Summary of the method: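 MMTV-bla HeLa, beta-lactamase reporter; medium with 1% charcoal/dextran-stripped FBS; cpds up to 92 uM, 18 h, 37 C; CCF4 readout 460/530 nm; Hill fit → EC50, efficacy vs 0.1 uM dexamethasone = 100%.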

[2] = target: Glucocorticoid receptor (Homo sapiens) (UniProt P04150); assay: qHTS assay for small molecule antagonists of glucocorticoid receptor signaling (AID 588533; active = well fitted inhibition curve with a large enough effect in the signal ratio, with a control signal flat, not every such curve was filed as active; the % refers to the signal ratio;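 also: cells stimulated with 2 nM dexamethasone as agonist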); details: HeLa MMTV-bla, GRE beta-lactamase ratio, antagonist mode, 18 h; series mostly up to 76.8 µM
Summary of the method: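 Antagonist-mode qHTS: compound titrations added to GRE-bla HeLa cells, then dexamethasone 2 nM final; 18 h, 37 C. CCF4 FRET fluorescence normalized to dexamethasone and DMSO; IC50 from Hill fit.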

[3] = qHTS assay for small molecule antagonists of peroxisome proliferator-activated receptor delta signaling (AID 588535; active = well fitted inhibition curve with a large enough effect in the signal ratio, with a control signal flat, not every such curve was filed as active; the % refers to the signal ratio;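 as to max response: cells co-treated with a PPAR-delta agonist as stimulator during compound exposure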); details: HEK293T PPARd-UAS-bla, beta-lactamase FRET ratio, 18 h; 460 nm channel
Summary of the method: (§1)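 Compounds tested in titration on PPAR-delta-UAS-bla HEK293T cells grown in charcoal/dextran-stripped serum (2%); beta-lactamase activity read via CCF4 emission at 460 and 530 nm.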

[4] = target: Peroxisome proliferator-activated receptor delta (Homo sapiens) (UniProt Q03181); assay: as above; details: HEK293T PPARd-UAS-bla, beta-lactamase FRET ratio, 18 h; series mostly up to 76.7 µM
Peroxisome proliferator-activated receptor delta (Homo sapiens), sequence (Q03181 whole entry, looked up): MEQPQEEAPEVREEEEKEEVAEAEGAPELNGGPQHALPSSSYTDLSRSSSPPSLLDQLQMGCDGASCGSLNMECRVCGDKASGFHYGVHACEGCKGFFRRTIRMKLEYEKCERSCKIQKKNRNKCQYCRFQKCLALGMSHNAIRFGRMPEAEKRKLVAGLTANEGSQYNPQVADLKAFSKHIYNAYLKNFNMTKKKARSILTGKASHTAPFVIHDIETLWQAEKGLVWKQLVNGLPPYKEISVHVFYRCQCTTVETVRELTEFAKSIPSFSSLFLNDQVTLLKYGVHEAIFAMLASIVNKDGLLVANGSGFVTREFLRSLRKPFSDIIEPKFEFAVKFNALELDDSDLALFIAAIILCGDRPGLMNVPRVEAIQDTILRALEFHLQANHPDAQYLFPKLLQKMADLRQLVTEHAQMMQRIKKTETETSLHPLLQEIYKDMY
Summary of the method: as §1

[5] = target: Peroxisome proliferator-activated receptor gamma (Homo sapiens) (UniProt P37231); assay: qHTS assay for small molecule agonists of peroxisome proliferator-activated receptor gamma signaling (AID 588536; active = well fitted curve in the direction sought with a large enough effect in the signal ratio, with a control signal flat, not every such curve was filed as active; the % refers to the signal ratio); details: HEK293 PPARg-UAS-bla, beta-lactamase ratio, 16 h, percent of rosiglitazone response, DMSO as zero; series mostly up to 76.7 µM
Peroxisome proliferator-activated receptor gamma (Homo sapiens), sequence (P37231 whole entry, looked up): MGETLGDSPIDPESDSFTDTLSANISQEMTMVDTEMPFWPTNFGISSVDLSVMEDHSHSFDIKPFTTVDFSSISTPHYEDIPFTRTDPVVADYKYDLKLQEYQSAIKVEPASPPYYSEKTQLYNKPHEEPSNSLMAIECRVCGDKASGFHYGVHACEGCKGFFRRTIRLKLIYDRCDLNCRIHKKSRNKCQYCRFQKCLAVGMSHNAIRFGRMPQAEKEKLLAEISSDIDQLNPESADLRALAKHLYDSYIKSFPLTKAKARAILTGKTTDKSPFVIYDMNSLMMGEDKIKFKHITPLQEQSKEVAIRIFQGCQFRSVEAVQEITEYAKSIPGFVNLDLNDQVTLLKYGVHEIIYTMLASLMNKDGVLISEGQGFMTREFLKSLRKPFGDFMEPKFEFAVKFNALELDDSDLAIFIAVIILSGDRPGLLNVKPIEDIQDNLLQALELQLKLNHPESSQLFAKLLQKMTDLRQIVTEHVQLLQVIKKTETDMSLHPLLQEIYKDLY
Summary of the method: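 Cells were plated and held 6–6.5 h at 37 C, then compounds were added as a titration series. After a further 16 h, CCF4 dye was loaded for 2 h at room temperature and emission at 460/530 nm recorded.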

[6] = target: Vitamin D3 receptor (Homo sapiens) (UniProt P11473); assay: qHTS assay for small molecule antagonists of vitamin D receptor signaling (AID 588541); details: HEK293T VDR-UAS-bla, beta-lactamase ratio, antagonist mode; series mostly up to 76.7 µM;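 also: receptor activated by calcitriol during compound treatment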
Vitamin D3 receptor (Homo sapiens), sequence (P11473 whole entry, looked up): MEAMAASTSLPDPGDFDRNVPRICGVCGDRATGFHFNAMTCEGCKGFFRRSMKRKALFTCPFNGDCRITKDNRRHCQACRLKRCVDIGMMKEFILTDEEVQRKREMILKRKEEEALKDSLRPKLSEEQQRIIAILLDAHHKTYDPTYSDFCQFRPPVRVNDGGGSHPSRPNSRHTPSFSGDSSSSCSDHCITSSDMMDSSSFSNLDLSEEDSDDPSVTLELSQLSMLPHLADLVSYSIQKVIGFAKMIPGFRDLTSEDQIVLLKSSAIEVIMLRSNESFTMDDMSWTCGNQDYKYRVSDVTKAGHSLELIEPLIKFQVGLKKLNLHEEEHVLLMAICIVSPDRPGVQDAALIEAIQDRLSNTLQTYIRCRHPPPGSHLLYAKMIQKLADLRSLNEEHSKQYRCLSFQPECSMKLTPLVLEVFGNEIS
Summary of the method: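 VDR-UAS-bla HEK293T cells (2000/well, 2% charcoal-stripped FBS) were treated with titrated compounds plus 1-alpha,25-dihydroxyvitamin D3 (50 nM or 3 nM final) for 16 h at 37 C. CCF4 beta-lactamase fluorescence was read; Hill fits gave IC50.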

[7] = target: Vitamin D3 receptor (Homo sapiens) (UniProt P11473); assay: qHTS assay for small molecule agonists of vitamin D receptor signaling (AID 588543); details: HEK293T VDR-UAS-bla, beta-lactamase ratio, 16 h; series mostly up to 76.8 µM
Summary of the method: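 GeneBLAzer VDR-UAS-bla HEK293T cells in 2% charcoal-stripped FBS medium were dosed with compound titrations for 16 h at 37 °C; CCF4 β-lactamase readout (405 nm ex, 460/530 nm em). EC50 and efficacy from Hill fits, normalized to 50 nM calcitriol (100%) and DMSO (0%).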

[8] = qHTS assay for small molecule agonists of retinoid X receptor alpha signaling (AID 588544); details: HEK293T RXRa-UAS-bla, beta-lactamase reporter, 18 h; 530 nm emission
[9] = target: Androgen receptor (Homo sapiens) (UniProt P10275); assay: qHTS assay for small molecule agonists of androgen receptor signaling (AID 588515; active = well fitted curve in the direction sought with a large enough effect in the signal ratio, with a control signal flat; the % refers to the signal ratio); details: AR-UAS-bla HEK293, beta-lactamase ratio, agonist 16 h; stronger effect = higher value
Androgen receptor (Homo sapiens), sequence (P10275 whole entry, looked up): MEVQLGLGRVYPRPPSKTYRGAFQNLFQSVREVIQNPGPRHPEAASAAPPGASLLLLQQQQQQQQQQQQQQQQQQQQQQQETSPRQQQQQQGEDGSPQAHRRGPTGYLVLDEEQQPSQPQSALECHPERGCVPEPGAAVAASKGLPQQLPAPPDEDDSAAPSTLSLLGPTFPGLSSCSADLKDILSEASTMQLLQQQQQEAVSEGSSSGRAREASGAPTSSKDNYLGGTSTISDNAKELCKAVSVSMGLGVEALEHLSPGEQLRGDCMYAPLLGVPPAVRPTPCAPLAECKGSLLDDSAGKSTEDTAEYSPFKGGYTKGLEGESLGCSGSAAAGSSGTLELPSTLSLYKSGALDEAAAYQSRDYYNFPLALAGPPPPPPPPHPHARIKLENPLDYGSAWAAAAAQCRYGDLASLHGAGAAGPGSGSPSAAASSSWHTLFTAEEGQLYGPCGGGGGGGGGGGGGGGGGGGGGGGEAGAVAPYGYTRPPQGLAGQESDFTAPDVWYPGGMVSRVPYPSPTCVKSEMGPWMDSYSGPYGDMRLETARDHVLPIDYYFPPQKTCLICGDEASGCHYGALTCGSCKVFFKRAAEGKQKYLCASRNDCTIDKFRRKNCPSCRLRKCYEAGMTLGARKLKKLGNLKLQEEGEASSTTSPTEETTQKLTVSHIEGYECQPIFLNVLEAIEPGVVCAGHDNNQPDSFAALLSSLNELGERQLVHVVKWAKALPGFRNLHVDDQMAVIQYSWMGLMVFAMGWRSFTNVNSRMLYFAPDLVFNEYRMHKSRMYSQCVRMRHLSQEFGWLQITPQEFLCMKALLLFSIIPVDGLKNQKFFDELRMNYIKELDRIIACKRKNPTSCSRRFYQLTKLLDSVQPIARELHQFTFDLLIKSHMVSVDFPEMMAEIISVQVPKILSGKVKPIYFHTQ
Summary of the method: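 Stimulation of an AR-responsive β-lactamase reporter in GripTite HEK293 cells was measured after 16 h compound exposure at 37 °C, via CCF4 fluorescence after 2 h RT. EC50 from Hill fits, normalized to R1881 at 30 nM.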

[10] = target: Androgen receptor (Homo sapiens) (UniProt P10275); assay: qHTS assay for small molecule antagonists of androgen receptor signaling (AID 588516; active = well fitted curve in the direction sought with a large enough effect in the signal ratio, with a control signal flat, not every such curve was filed as active; the % refers to the signal ratio; also: potency is read from the fitted curve at half-maximal effect); details: AR-UAS-bla HEK293, beta-lactamase ratio, antagonist mode, 16 h; series mostly up to 76.8 µM
Summary of the method: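 AR-UAS-bla-GripTite HEK 293 cells (2000/well, 5 h at 37 C) received compound titrations, then R1881 at 10 nM final; after 16 h at 37 C, CCF4 dye 2 h RT, beta-lactamase fluorescence read; IC50 from Hill fits.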

| SMILES | activation [1] | outcome [2] | max response [3] | outcome [4] | outcome [5] | outcome [6] | outcome [7] | max response [8] | activation [9] | Potency [10] |
| --- | --- | --- | --- | --- | --- | --- | --- | --- | --- | --- |
| Nc1ccccc1N | 10.6% (inactive) | inactive | -23.4% | inactive | inactive | inactive | inactive | 12.1% | – | – |
| CC(=O)O[C@H]1C(=O)[C@@]2(C)[C@H]([C@H](OC(=O)c3ccccc3)[C@]3(O)C[C@H](OC(=O)[C@H](O)[C@@H](NC(=O)c4ccccc4)c4ccccc4)C(C)=C1C3(C)C)[C@]1(OC(C)=O)CO[C@@H]1C[C@@H]2O | – | – | – | – | – | – | inactive | -13.7% | -6.87% (inactive) | 0.0501 µM (active) |
| CC(=O)O[C@@H]1CC(C)=C2[C@H]1[C@H](C)CC[C@H]2/C=C(\C)C(=O)O | 9.44% (inactive) | inactive | – | – | inactive | inactive | inactive | 12.6% | -3.27% (inactive) | – |
| Cc1ccc(N)cc1O | 0.383% (inactive) | inactive | -0.329% | inactive | inactive | inactive | inactive | 6.75% | – | inactive |
